# In PubChem BioAssay (NCI):
# Values joined by “and” are separate entries in the source; they are usually repeats but may differ in a detail not shown here. Equal values may be shown once. Compounds without any hit were thinned out: in the full panel of roughly 79,000, 15% have a hit. Values without a mark were called inactive. Active and inactive are the calls of the source. Cut-off read from the data, not from the text of the source: active = growth inhibition above about 70%; inactive = the rest.
# Tests used:
# [1] = NCI Yeast Anticancer Drug Screen. Data for the rad50 strain (AID 155);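 note: 0% = growth of vehicle-only cultures of the same strain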; conditions: S. cerevisiae rad50 strain growth inhibition; at 50.0 µM; hits give high values
# Outline: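 A DNA repair-deficient yeast mutant serves as the test organism; compound-induced growth inhibition is calculated against vehicle-treated cells.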
# [2] = NCI Yeast Anticancer Drug Screen. Data for the mec2-1 strain (AID 157); conditions: S. cerevisiae mec2-1 strain, at 50.0 µM, hits give high values
# Outline: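 Compounds were applied to mec2-1 yeast cells. Their growth was then compared with that of vehicle-treated cultures to give growth inhibition.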
# [3] = NCI Yeast Anticancer Drug Screen. Data for the sgs1 mgt1 strain (AID 161);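 note: 0% = growth of cultures given vehicle only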; conditions: S. cerevisiae sgs1 mgt1 strain, at 50.0 µM, hits give high values
# Outline: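 Yeast cells carrying a defined DNA-repair defect were exposed to test compounds. Growth inhibition was measured relative to vehicle-treated controls.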
# [4] = NCI Yeast Anticancer Drug Screen. Data for the cln2 rad14 strain (AID 165);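 note: 0% = growth equal to vehicle treated cultures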; conditions: S. cerevisiae cln2 rad14 strain, at 50.0 µM, hits give high values
# Outline: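 Strain: cln2 rad14 yeast, altered in cell cycle control and DNA damage repair. Read-out: growth inhibition vs vehicle.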
# [5] = NCI Yeast Anticancer Drug Screen. Data for the bub3 strain (AID 167); conditions: S. cerevisiae bub3 mutant strain, at 50.0 µM, hits give high values
# Outline: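 Inhibition values come from growth of compound-treated mutant yeast normalised to vehicle-treated controls.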
# [6] = NCI Yeast Anticancer Drug Screen. Data for the mlh1 rad18 strain (AID 175); conditions: S. cerevisiae mlh1 rad18 strain growth inhibition; at 50.0 µM; hits give high values
# Outline: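 A repair-deficient yeast strain is exposed to test compound, and growth is scored relative to vehicle-treated controls.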
Structure (SMILES),growth inhibition [1],growth inhibition [2],growth inhibition [3],growth inhibition [4],growth inhibition [5],growth inhibition [6]
O=[N+]([O-])c1ccc([Se]c2ncccn2)c([N+](=O)[O-])c1,-14.8%,1.95%,-19.4%,-8.75%,-3.15%,0.5%
CCCCN1CCC2(CC1)C(=O)NC(=S)NC2=O,-12.4%,-2.5%,-3.65%,4.65%,6.25%,-22.3%
CC(=O)OC[C@]12C[C@H](OC(=O)CC(C)C)C(C)=C[C@H]1O[C@@H]1[C@H](O)[C@@H](O)[C@@]2(C)[C@@]12CO2,83.2% (active),83% (active),83.3% (active),87.7% (active),81.9% (active),84.8% (active)
CCCCSP(=S)(SCCCC)SCCCC,36.6%,15.1%,38.5%,-20.2%,10.1%,42%
O=[N+]([O-])c1c(F)cc(F)c([N+](=O)[O-])c1F,-29.5%,-6.15%,-11.6%,-28.2%,-4.75%,52.9%
C1CC[N-]CC1.CC(=N\O)/C(C)=N/O.CC(=N\O)/C(C)=N/O.[CH2-]c1ccccc1.[Co+2],-3.75%,-0.9%,-13.4%,-36%,16.4%,-4.5%
CO/C=C/c1ccc2c(c1)OCO2,34.6%,25.5%,16.7%,10.2%,12.7%,-10.8%
Cc1ccc2[nH]c(=S)n(-c3ccc(Cl)cc3)c(=O)c2c1,9.3%,25.5%,29.9%,18.8%,24%,-2.05%
C[C@]12CCNC(=O)C=C1CC[C@@H]1C2CC[C@@]2(C)C1CC[C@@H]2OC(=O)COc1ccc(N(CCCl)CCCl)cc1 (some centres undefined),24.4%,25.1%,21.6%,60%,35.8%,-26.1%
CC12CCC3C(CCC4(C)CC(OC(=O)Cc5ccc(N(CCCl)CCCl)cc5)CCC34C)C1CCC2=O (centres undefined),-10.4%,2.85%,-2.3%,-1.4%,-4.8%,3.65%
CC(C)OC(=S)S.[Cu+2],-7%,-6.7%,-2.4%,-31.6%,-15.2%,2.4%
C[C@]12CCC(=O)N[C@@H]1CC[C@@H]1[C@@H]2CC[C@]2(C)[C@@H](OC(=O)COc3ccc(N(CCCl)CCCl)cc3)CC[C@@H]12,0.45%,4.7%,0.15%,11.8%,5.75%,-12.8%
CCCC(C)OP(=O)(OCC)OCC (centres undefined),2.2%,-2.7%,-5.35%,-48.4%,14.4%,-3.5%
[Se]=[Nb]=[Se],-5.8%,-6.55%,-18.3%,-5.1%,-27.1%,-28.5%
CC(C)CC1N=C(N(C)N=O)OP1(=O)NNc1ncccn1 (centres undefined),-5.5%,-14.9%,-15.4%,6.65%,13.8%,13.9%
NNC(=O)c1cc([N+](=O)[O-])c(O)c([N+](=O)[O-])c1,-9.85%,-14.8%,8.35%,7.4%,11.8%,-5.55%
[CH3][Sn]([CH3])([CH3])[O]C(=O)CNC(=O)c1ccccc1,-8.55%,-4.1%,-2.3%,27.9%,4.25%,-0.3%

Structure (SMILES),growth inhibition [1],growth inhibition [2],growth inhibition [3],growth inhibition [4],growth inhibition [5],growth inhibition [6]
O=[N+]([O-])c1cc(/C=N\NC(=S)NC2CN3CCC2CC3)ccc1Cl (centres undefined),22.5%,-24.1%,1.85%,0.15%,4.8%,2.4%
CC(C)N1CCc2cc3c(cc2C1)OCO3,9.8%,11.1%,1.3%,1.25%,-17.5%,23%
O=C1CCCC2C3CC(CN12)C1CCCCN1C3 (centres undefined),9.85% and 15.7%,-18.3% and -13.9%,-3.4% and 6.75%,9.05% and 21.3%,-11.8% and 26.9%,-29.3% and 32.3%
Br[CH](Br)[Hg][c]1ccccc1,99.2% (active),99.5% (active),94.3% (active),99.2% (active),99.2% (active),99.2% (active)
O=c1cccc2n1CC1CNCC2C1 (centres undefined),10.6%,13.4%,-16.2%,7.65%,15.7%,-22.1%
CN(C1CCCCC1)C1CCCCC1,-7.75%,-2.05%,-6.65%,-9.85%,6.6%,-8.3%
Nc1n[nH]c(CCc2nc(N)n[nH]2)n1,22.8%,-12.2%,-18.1%,7.65%,11.6%,4.9%
O=P(O)(Oc1ccccc1)Oc1ccccc1,33.7%,16.4%,14.8%,18.2%,0.55%,20.9%
ClCc1ccc2ccccc2n1,19.1% and 11.7%,-8.8% and -0.5%,-3.8% and 8.5%,7.55% and 3.35%,-17.6% and -7.65%,9.75% and 4.55%
O=C(COc1ccc(Cl)c(Cl)c1)Nc1ccc[n+](Cc2ccc(Cl)c(S(=O)(=O)F)c2)c1,98.2% (active),90.7% (active),95.3% (active),79.3% (active),78.2% (active),98.5% (active)
CCC[CH2][Sn]([CH2]CCC)([CH2]CCC)[CH2]CC[N+](C)(CCO)CCO.CS(=O)(=O)[O-],99.4% (active),99.2% (active),99.7% (active),99.3% (active),99.5% (active),99.2% (active)
OC/C=C\c1ccc2c(c1)OCO2,-19.2%,14.2%,17.2%,-9%,-58.5%,-32.5%
CC(=O)Oc1ccc(C=C(C#N)C#N)cc1,40.6%,6.6%,12.4%,-7.1%,2.05%,14.9%
CCOP(=O)(OCC)c1cc2cc(O)ccc2oc1=O,-40%,-26%,-32.2%,2.75%,-8.75%,-50.7%
C=C1CCC2CC1C2(C)C (centres undefined),5.95% and 13.7% and -4.1%,0.75% and -4.25% and -15.2%,6.5% and -6.65% and -29.8%,9.45% and -27% and 2.6%,10.3% and 0.05% and -6.7%,21.4% and 2.7% and -10.2%
CCOC(=O)Cc1ccccc1,24.1%,-5.85%,-1.95%,-2.05%,9.25%,23.8%
O=C(c1ccc([N+](=O)[O-])cc1)C1NC1c1ccccc1 (centres undefined),-24.2%,-16.6%,24%,-2.65%,22.3%,-15.7%
